An excerpt weighted towards active compounds, which were near 3.6% of everything screened.
LGR2 inh – Drosophila LGR2 receptor signaling inhibition; 380,000 compounds, 0.35% hits; AID 720647; inhibition, % at 9.99 µM; HEK293 LGR2, CRE-luciferase, bursicon-stimulated, 4 h;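 active = drop in luminescence signal, shown as inhibition above about 50% in the replicate tests, limit read from the data, passing the limit was not always enough; inconclusive = probably only some replicates passing the limit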;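 also: agonist challenge used bursicon conditioned medium at about half maximal strength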
HSF1 activator – increases HSF-1 driven luciferase reporter signal; NIH3T3-HGL HSF-1 luciferase reporter, MG132, 8 h; 100% = twice DMSO control signal; activation, % at 9 µM; 300,000 compounds, 1.7% hits; AID 504408;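 active = mean replicate activation of at least 50% with a set share of replicates each reaching 50%; inconclusive = only one of those two conditions met; inactive = mean below 50% and too few replicates reaching it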;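 also: 0% = median of the neutral control wells and 100% = twice that signal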
TWEAK-Fn14 inh – blocks TWEAK-Fn14 interaction in a reporter cell assay; 360,000 compounds, 2% hits; inhibition, % at 10 µM; TWEAK-stimulated Fn14 reporter cells, luciferase luminescence, 8 h; in the data active = inhibition above about 50%
HSF1 inhib – HSF1 inhibition; NIH3T3-HGL HSE-luciferase, MG132-induced, luminescence 8 h; active compounds read low; activity change, negative = inhibition, % at 7.5 µM (by protocol); 300,000 compounds, 0.77% hits; AID 2098;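 active = more than half of replicate wells show activity change below -50%, luminescence cut by over half; inconclusive = some wells, but at most half, below -50%; inactive = no replicate well below -50%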;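 also: luciferase reports HSF-1 transcriptional activity via heat shock element; 0% = median of DMSO wells and -100% = zero luminescence signal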
TROY signal inh – TROY signaling inhibition; Q293 LMP1-TROYcd NF-kB luciferase reporter, 4 h; inhibition, % at 10 µM; 360,000 compounds, 0.98% hits;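 active = compounds whose plate-normalised and pattern-corrected inhibition of the luciferase reporter signal at the single screening dose is 50% or more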
LMP1 NFkB inh – Epstein-Barr LMP1 NF-kappaB reporter inhibition; inhibition, % at 12.5 µM; 350,000 compounds, 0.69% hits; LMP1-induced NF-kappaB luciferase reporter cells, luminescence; in the data active = inhibition above about 41%; inconclusive = no clear call, values can overlap the other calls;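 also: 0% = neutral control wells and 100% = reference inhibitor control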
An asterisk follows results filed as active; ? = inconclusive; · = no result given.

SMILES	LGR2 inh	HSF1 activator	TWEAK-Fn14 inh	HSF1 inhib	TROY signal inh	LMP1 NFkB inh
CC(C)(C)c1ccc(C(=O)Nc2cnccn2)cc1	·	26.9	60.7*	2.5	13.4	2.3
Cc1cc(C(=O)N/N=C/c2ccc(N(C)C)cc2)c2ccccc2n1	13.9	20.3	51.2*	1.6	54.1*	0.4
COc1ccc(C=Cc2ccc3ccccc3n2)c(OC)c1	-21.6	·	1.9	·	-5.6	44.6*
O=S(=O)(Nc1ccc(-n2cccc2)cc1)c1ccc(Cl)c(Cl)c1	9.2	·	-26.5	·	55.5*	-0.5
O=C(Nc1ccc2nc3n(c(=O)c2c1)CCCCC3)c1ccccc1[N+](=O)[O-]	-23.3	42.6	-11.9	24.6	10.1	1.6
O=C(Nc1ccn(Cc2ccccc2F)n1)c1ccc(COc2cccc(Br)c2)cc1	·	51.5*	-1.7	29.3	-68.9	-3.7
Oc1ccc(N=Cc2ccc(-c3cccs3)s2)cc1	59.3*	-16.2	16.6	-5.1	8.0	81.8*
N/C(=N\OC(=O)CCC1CCCC1)c1ccccc1	-100.4	16.7	-38.0	4.8	-51.6	-12.3
NNC(=O)c1cc2ccccc2cc1O	33.5	11.1	90.9*	-2.8	21.1	51.2*
Cc1ccc(C)c(/C=N/n2cc(-c3ccccc3)[nH]c2=S)c1	-32.3	-10.0	14.4	-0.4	53.0*	8.6
COCC(=O)Nc1ccc2c(c1)[C@@H]1C[C@@H](CC(=O)NCc3ccc(-c4ccccc4)cc3)O[C@@H](CO)[C@@H]1O2	1.0	·	·	·	·	·
COc1ccc(NC(=O)CCc2nc3ccccc3s2)c(OC)c1	-37.4	-1.5	-24.5	23.3	-0.6	8.3
Cc1occc1C(=O)Nc1ccc(OCc2ccccc2)cc1	-57.8	56.1*	-17.7	38.7	-39.7	-42.6
C[C@H]1CN([C@@H](C)CO)C(=O)c2cc(NC(=O)CCC(F)(F)F)ccc2O[C@@H]1CN(C)C(=O)Nc1ccc(C(F)(F)F)cc1	4.5	·	·	·	·	·
CCS(=O)(=O)N1CCCC(C(=O)NCCCN2CCCC2=O)C1 (stereo unspecified)	·	·	63.5*	·	·	1.2
COc1cc([N+](=O)[O-])cc(/C=N/NC(=O)c2ccc(NC(=O)c3ccc(C)cc3)cc2)c1O	28.2	-65.3	70.4*	-58.3*	-0.9	-5.0
CSc1sc(C(=O)NCC2CC2)cc1S(=O)(=O)C(C)C	·	2.3	-18.5	9.8	4.3	10.6
Nc1ccc(C(=O)N/N=C\c2cc(N=Nc3cccc4ccccc34)ccc2O)cc1	·	-5.3	17.1	-12.4	-23.0	60.3*
COc1ccc(S(=O)(=O)NCCC(=O)NCc2cccs2)cc1	·	-76.8	4.8	-70.3*	26.2	-1.1
COC(=O)c1ccc2nc(-c3ccc(S(C)(=O)=O)cc3)cn2c1	-38.7	8.2	-3.3	7.1	-41.5	-18.0
CC(C)c1cccc(NC(=O)C[C@H]2CC[C@H]3[C@@H](COc4ccc(NC(=O)c5ccc(C#N)cc5)cc4C(=O)N3C)O2)c1	10.1	·	·	·	·	·
C[C@@H]1CN([C@@H](C)CO)C(=O)c2cc(NC(=O)C3CCCCC3)ccc2O[C@@H](C)CCCCO[C@H]1CN(C)Cc1ccc2c(c1)OCO2	-8.4	·	·	·	·	·
Cc1ccc(NC2OC(CO)C(O)C2O)cc1[N+](=O)[O-] (stereo unspecified)	5.1	72.2*	3.4	29.9	-2.7	8.1
CCCNC(=O)Nc1ccc2c(c1)OC[C@@H](C)N(C(=O)C1CC1)C[C@H](C)[C@H](OC)CN(C)C2=O	-17.1	·	·	·	·	·
CCc1nnc(NC(=O)c2ccc(Cl)c(S(=O)(=O)N3CCc4ccccc4C3)c2)s1	9.3	3.6	14.3	-2.4	55.3*	6.1
SMILES	LGR2 inh	HSF1 activator	TWEAK-Fn14 inh	HSF1 inhib	TROY signal inh	LMP1 NFkB inh
Oc1ccc(Cl)cc1-c1cc(-c2ccccc2Cl)[nH]n1	·	20.1	2.9	9.7	-52.6	-17.6
O=C(N/N=C/c1cccc(Oc2ccccc2)c1)c1ccccc1F	-30.8	-0.4	-1.6	2.6	-39.5	-37.5
CC(=O)Nc1ccc2c(c1)C(=O)N(C)[C@H]1CC[C@@H](CC(=O)NC3CCCCC3)O[C@@H]1CO2	12.6	·	·	·	·	·
Cn1c(SCC(=O)c2ccc(F)cc2)nc2cccnc21	·	19.1	61.3*	7.8	2.8	-3.1
CC1(C(=O)Nc2cccc(C#N)c2)CCN1C(=O)c1ccccc1CCc1ccccc1 (stereo unspecified)	18.7	·	10.9	·	-6.0	·
Cn1nnnc1Sc1ncnc2scc(-c3ccc4c(c3)OCO4)c12	?	·	58.2*	·	13.4	9.6
COc1ccccc1CCNC(=O)C(=O)c1cn(CC(=O)N2CCCC2)c2ccccc12	1.1	10.8	-2.9	16.4	-15.7	1.0
COc1ccc(C(=O)O/N=C(\N)c2ccccc2)c(OC)c1	82.3*	-49.0	86.0*	-40.0	76.6*	34.4
C[C@@H]1CN([C@@H](C)CO)C(=O)c2cc(NS(=O)(=O)c3ccccc3)ccc2O[C@@H](C)CCCCO[C@@H]1CN(C)CC1CCCCC1	-7.5	·	·	·	·	·
S=C(NCc1ccco1)N/N=C/c1ccc(Cl)cc1	-7.9	94.6*	-9.0	35.3	-23.4	7.8
c1ccc2c3c([nH]c2c1)C(C1CCCCC1)N(Cc1ncc[nH]1)CC3 (stereo unspecified)	7.9	19.9	12.8	-4.9	10.4	72.9*
CCOC(=O)C1CCN(C(=O)Cn2cccc2C(=O)c2ccccc2)CC1	·	3.7	16.0	-1.3	-7.0	8.1
O=C(O)c1ccc(/C=N/Nc2ccc(C(F)(F)F)cn2)cc1	-86.4	52.5*	1.3	19.7	-50.6	-42.8
O=c1nc2s/c(=C\c3ccc(-c4ccccc4[N+](=O)[O-])o3)c(=O)n2nc1-c1ccccc1	14.6	2.3	56.9*	6.8	41.7	-1.8
O=[N+]([O-])c1ccc(O)c(C=Nc2cccc3ncccc23)c1	·	38.9	-8.5	24.3	-33.8	-2.7
COc1cccc(C#Cc2ccc3c(c2)[C@@H]2[C@@H](CCN2S(=O)(=O)c2ccccc2)[C@@H](CO)N3)c1	2.3	·	·	·	·	·
C[C@H]1CN([C@@H](C)CO)C(=O)c2cc(NC(=O)CCC(F)(F)F)ccc2O[C@@H]1CN(C)C(=O)Nc1ccc2c(c1)OCO2	-10.5	·	·	·	·	·
O=c1nc(N/N=C/C=C/c2ccccc2)cn[nH]1	66.6*	1.9	70.0*	-1.8	41.2	47.5*
COc1ccc(Cn2cc3c(-c4ccc(F)cc4)nnc-3c3cc(OC)c(OC)cc32)cc1	31.1	·	-202.6	·	-33.2	69.2*
CCOC(=O)c1c(-c2ccccc2)cn2c(C)cc(C)nc12	-45.5	59.3*	-42.9	24.0	-24.1	-43.5
COCC(C)NC(=O)/C(=C/c1ccccc1)c1ccccc1 (stereo unspecified)	23.5	60.1*	1.6	21.2	8.1	15.7
Cc1ccc(SCCOCCN2CCOCC2)cc1	9.6	-2.9	-1.1	-3.7	0.8	7.3
COc1cccc(-c2ccc([C@H]3[C@H](CO)N4C(=O)CN(C(=O)c5ccncc5)C[C@@H]34)cc2)c1	10.2	·	·	·	·	·
CNC[C@H]1Oc2ccc(NC(=O)Cc3cn(C)c4ccccc34)cc2C(=O)N([C@@H](C)CO)C[C@@H]1C	21.7	·	·	·	·	·
